Compound activity from PubChem BioAssay.
A selection: hits, their analogues and other compounds. The true share with any hit is near 3.3%.
YjeE inh: qHTS Assay for Inhibitors of YjeE; purified YjeE enzyme, qHTS inhibition assay; Potency, µM; hit rate 0.05% among 71,000
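Fluorescence polarization of a BODIPY Texas Red–ADP probe (2 uM) bound to purified YjeE (10 uM) was read after 15 min room-temperature incubation with compounds. Loss of polarization marks inhibitors; ADP serves as titrated control.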
BRCT PPI red: qHTS Assay for Inhibitors of BRCT-Phosphoprotein Interaction (Red Fluorophore); BRCT-phosphopeptide binding, red fluorescence polarization; Breast cancer type 1 susceptibility protein (Homo sapiens), P38398; Potency, µM (doses to about 76.9 µM), without a hit: at the highest dose activity change, negative = inhibition, most hits filed as inhibitors; hit rate 0.03% among 75,000; note: % is set by controls: 0 for no effect and ±100 for the full control effect
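Fluorescence polarization: 100 nM His-tagged BRCA1 BRCT with 100 nM TAMRA-labelled phospho-BACH1 decapeptide, phosphate buffer pH 7.3 with 150 mM NaCl, DTT, 0.01% Tween 20; 12 min RT. Binding inhibition seen as FP decrease.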
BRCT inh green: qHTS Assay for Inhibitors of BRCT-Phosphoprotein Interaction (Green Fluorophore); Potency, µM (doses to about 76.9 µM), for inactives: top-dose activity change, negative = inhibition, usual class: inhibitors; Breast cancer type 1 susceptibility protein (Homo sapiens), P38398; hit rate 0.05% among 75,000; BRCA1 BRCT-phosphopeptide binding, green fluorescence polarization; AID 875, 2007;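 note: potency is the fitted concentration of half-maximal effect; plate controls were peptide without protein for full effect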
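Compounds were incubated for 12 min at room temperature with a complex of 100 nM fluorescein-tagged pBACH1 decapeptide and 250 nM His-tagged BRCT protein. Buffer was phosphate pH 7.3 with EDTA, DTT and Tween 20. Disruption of binding lowers the polarization signal.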
Tau filament bind: qHTS Assay for Tau Filament Binding; AID 596, 2007; Potency, µM (titrated, usually from 57.1 µM), for the others: at the top dose activity change, negative = inhibition; recombinant tau filaments, thioflavin S fluorescence, 15 h; filaments grown with octadecylsulfate alongside compound; Microtubule-associated protein tau (Homo sapiens), P10636; hit rate 2% among 71,000;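 note: potency is the fitted concentration of half-maximal effect; % is set by controls: 0 for no effect and ±100 for the full control effect; actives lower thioflavin S fluorescence by blocking filaments or displacing dye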
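Recombinant tau protein (human, 1 uM final) plus 30 uM ODS in HEPES pH 7.4 with NaCl, DTT and thioflavine S. Compound present from the start; fluorescence at 510 nm after 15 h, 37 C.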
ALOX15 inhib: qHTS Assay for Inhibitors of 15-hLO (15-human lipoxygenase) | hit rate 1.4% among 74,000 | purified 15hLO-1, xylenol orange hydroperoxide absorbance | Potency, µM (titrated, usually from 57.1 µM), inactives show at the top dose activity change, negative = inhibition, hits mostly inhibitors; note: potency is the fitted concentration of half-maximal effect; % is set by controls: 0 for no effect and ±100 for the full control effect; nearly all actives have a fitted effect of over 55% in size
Target sequence (P16050 whole entry, looked up): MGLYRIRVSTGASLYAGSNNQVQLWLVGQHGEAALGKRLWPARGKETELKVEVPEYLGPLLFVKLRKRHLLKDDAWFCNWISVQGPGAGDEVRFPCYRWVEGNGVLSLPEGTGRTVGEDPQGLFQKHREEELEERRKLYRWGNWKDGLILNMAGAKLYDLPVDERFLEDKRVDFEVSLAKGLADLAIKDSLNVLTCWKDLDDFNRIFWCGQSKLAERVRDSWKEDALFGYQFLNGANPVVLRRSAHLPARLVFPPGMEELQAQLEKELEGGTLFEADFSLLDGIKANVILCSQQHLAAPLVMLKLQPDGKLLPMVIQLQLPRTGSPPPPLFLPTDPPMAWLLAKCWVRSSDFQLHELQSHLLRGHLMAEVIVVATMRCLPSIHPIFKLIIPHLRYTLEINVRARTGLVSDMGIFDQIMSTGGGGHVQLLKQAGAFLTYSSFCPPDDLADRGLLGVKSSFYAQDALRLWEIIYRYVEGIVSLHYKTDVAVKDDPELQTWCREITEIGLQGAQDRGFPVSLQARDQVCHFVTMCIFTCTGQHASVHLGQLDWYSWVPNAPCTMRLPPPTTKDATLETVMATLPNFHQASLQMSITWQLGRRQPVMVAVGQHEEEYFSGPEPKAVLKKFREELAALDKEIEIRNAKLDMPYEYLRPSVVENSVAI
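Compounds were preincubated 15 min at room temperature with 40 nM purified human enzyme (25 mM Hepes pH 7.5, 0.01% Triton X-100); 50 uM arachidonic acid reacted 6 min. Fe-xylenol orange detection, 30 min, absorbance ratio 573/405 nm.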
Pol III holo inh: qHTS Assay for Inhibitors of DNA Polymerase III Holoenzyme System; reconstituted DNA polymerase III holoenzyme replication, biochemical; hit rate 0.25% among 71,000; Potency, µM (titrated, usually from 57.1 µM), inactives show at the highest dose activity change, negative = inhibition; note: potency is the fitted concentration of half-maximal effect; % is set by controls: 0 for no effect and ±100 for the full control effect
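Reconstituted *E. coli* holoenzyme (0.35 nM Pol III, 1 nM beta, 154 nM SSB, 2 nM primase) was preincubated with compound for 15 min at RT. Synthesis on 1.4 nM ssM13Gori ran 35 min, then was stopped with PicoGreen/EDTA and read as dsDNA fluorescence.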
Active calls of the source: *; [ ] = another dose, or the depositor's remark. Calls come from the whole dose curve; as a rule, active = well fitted curve in the direction sought with a large enough effect; inconclusive = small, poorly fitted or top-dose-only effect, or another doubt; inactive = no such curve, though single readings can be large; an effect the other way counts as inactive or inconclusive.

What do the screens show for `CCCCC/C=C\C/C=C\C/C=C\C/C=C\CCCC(=O)O`?
BRCT PPI red: 0%; BRCT inh green: -4%; ALOX15 inhib: 0.32µM*

What do the screens show for `CN1[C@@H]2CC[C@H]1CC(O[C@@H](c1ccccc1)c1ccccc1N)C2` (stereo not given in full)?
YjeE inh: inactive; BRCT PPI red: -1%; BRCT inh green: -1%; Tau filament bind: -9%; ALOX15 inhib: 12%; Pol III holo inh: -4%

How did COc1ccc2c(c1)CC1(CN2C)C(=O)NC(=O)N(CCc2ccccc2)C1=O (stereo not given) do in these assays?
YjeE inh: inactive; BRCT PPI red: -1%; BRCT inh green: 1%; Tau filament bind: 148%; ALOX15 inhib: 16µM*; Pol III holo inh: -4%

How did CCCCCCCC(=O)Cl do in these assays?
YjeE inh: inactive; BRCT PPI red: -1%; BRCT inh green: -3%; Tau filament bind: 6%; ALOX15 inhib: -26%; Pol III holo inh: 6%

How did O=C(Nc1ccc2c(c1)OCO2)c1cn(Cc2ccc(F)cc2)nn1 do in these assays?
YjeE inh: inactive; BRCT PPI red: 1%; BRCT inh green: 0%; Tau filament bind: 13µM*; ALOX15 inhib: 2%; Pol III holo inh: -4%

Results for CC(=O)[C@@H]1CC[C@@H]2[C@H]3CC[C@H]4C[C@@H](O)CC[C@]4(C)[C@@H]3C(=O)C[C@]21C ?
YjeE inh: inactive; Tau filament bind: 8%; Pol III holo inh: 0%

What do the screens show for `O=C(O)[C@H](Cc1cnc[nH]1)N1C(=O)c2ccccc2C1=O`?
YjeE inh: inactive; BRCT PPI red: -2%[15.4 µM]; BRCT inh green: -1%[15.4 µM]; Tau filament bind: -5%[11.4 µM]; ALOX15 inhib: 6%[11.4 µM]; Pol III holo inh: -10%[11.4 µM]

How did CN(N=O)c1ccc(O)c(O)c1 do in these assays?
YjeE inh: inactive; BRCT PPI red: 6.3µM*; BRCT inh green: 10µM*; Tau filament bind: -19%; ALOX15 inhib: 16µM*; Pol III holo inh: 0.4µM*

Results for COC(=O)/C=C\C(=O)N[C@@H]1CC[C@@]2(O)[C@H]3Cc4ccc(O)c5c4[C@@]2(CCN3CC2CC2)[C@@H]1O5 ?
YjeE inh: inactive; BRCT PPI red: -2%; BRCT inh green: 0%; Tau filament bind: 32µM*; ALOX15 inhib: -28%[25.6 µM]; Pol III holo inh: -3%

What do the screens show for `C=CCn1c(O)c(C(C)=Nc2ccc(N(CC)CC)cc2)c(=O)[nH]c1=O`?
YjeE inh: inactive; BRCT PPI red: -1%; BRCT inh green: 0%; Tau filament bind: 16µM*; ALOX15 inhib: -19%; Pol III holo inh: -4%

Results for C[C@]1(O)CC[C@H]2[C@@H]3[C@@H](O)CC4=CC(=O)CC[C@@]4(C)[C@H]3CC[C@]21C ?
YjeE inh: inactive; BRCT PPI red: 1%[15.4 µM]; BRCT inh green: -1%[15.4 µM]; Tau filament bind: 10%[11.4 µM]; ALOX15 inhib: 4%[11.4 µM]; Pol III holo inh: -9%[11.4 µM]

Results for CC(=O)/C=C/c1ccccc1 ?
YjeE inh: inactive; BRCT PPI red: 2%; BRCT inh green: -1%; Tau filament bind: 2%; ALOX15 inhib: -2%; Pol III holo inh: -10%

Results for C/C=C1\C[C@H](C)[C@](O)(CO)C(=O)OCC2=CCN3CC[C@@H](OC1=O)[C@@H]23 ?
YjeE inh: inactive; Tau filament bind: -22%; Pol III holo inh: 2%

What do the screens show for `C=CCN1CC[C@]23c4c5ccc(O)c4O[C@@H]2C(=O)CC[C@@]3(O)[C@H]1C5`?
YjeE inh: inactive; BRCT PPI red: 1%; BRCT inh green: -2%; Tau filament bind: 1%; ALOX15 inhib: -6%; Pol III holo inh: -4%

Results for O=[N+]([O-])c1cccc2ccccc12 ?
YjeE inh: inactive; BRCT PPI red: 1%; BRCT inh green: 0%; Tau filament bind: 8%; ALOX15 inhib: 1%; Pol III holo inh: 3%
